Screens (PubChem BioAssay)
The list is not random: actives were taken first. Their share in the collection is about 4.1%.
DAX1 inh-1 = DAX1 (NR0B1) inhibition, primary screen. HEK293T StAR-luciferase reporter, SF-1/DAX-1 repression relief. inhibition, % at 6.8 µM. 370,000 tested, 1.1% active. AID 652010;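 active means inhibition above the mean over all tested compounds plus 3 SD, cut at about 3.6% in these data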;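 further: 0% = DAX-1 cells with DMSO and 100% = cells lacking DAX-1 with DMSO; higher inhibition means more luminescence from relief of DAX-1 repression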
hgDAF12 agonist = agonists of H. glycines DAF-12 nuclear receptor; HEK293 GAL4-hgDAF12 UAS-luciferase reporter, agonist luminescence; normalized to butyrate control; activation, % at 6.8 µM; 370,000 tested, 1.8% active;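 active means activation above a cutoff set at the mean of all screened compounds plus 3 SD, cut at about 10% in these data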;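 further: 0% = DMSO wells and 100% = sodium butyrate wells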
DAX1 inh-2 = inhibitors of human orphan nuclear receptor DAX1 (NR0B1); P51843; HEK293 Gal4-DAX1 luciferase reporter, luminescence; inhibition, % at 6.75 µM; 340,000 tested, 0.99% active;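 active means inhibition above the mean over all tested compounds plus 3 SD, cut at about 4.2% in these data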;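 further: 0% = DAX1-transfected cells with DMSO and 100% = empty-vector control cells with DMSO; inhibition shows as a rise in luminescence from relieved DAX1 repression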
hcDAF12 agonist = activators of H. contortus DAF-12 nuclear receptor; 370,000 tested, 1.4% active; activation, % at 6.8 µM; HEK293 hcDAF-12 lit1-tk-luc reporter, luminescence; 0% DMSO, 100% Δ7-dafachronic acid;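 active means activation above the mean of all tested compounds plus 3 SD, cut at about 5.5% in these data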;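 further: 100% = response to 3 µM Δ7-dafachronic acid high control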
ssDAF12 agonist = S. stercoralis DAF-12 activation, primary screen | HEK293 ssDAF-12/GRIP1 lit1-tk-luc reporter, luminescence; % of 3 µM dafachronic acid response | activation, % at 6.8 µM | 370,000 tested, 1% active;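 active means activation above the mean over all tested compounds plus 3 SD, cut at about 0.9% in these data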;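 further: 0% = DMSO-only wells and 100% = 3 µM delta7-dafachronic acid wells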
PolyA inh = blocks polyadenylation in yeast reporter cells | activity score, % at 12 µM | S. cerevisiae SKY197-pL101 polyadenylation reporter, beta-gal luminescence; efflux-impaired pdr1/pdr3 knockout yeast; score 100 = 6 SD above DMSO | 300,000 tested, 0.02% active;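 active means lowest replicate activity score at least 50, where 100 means six control SD above control mean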;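 further: yeast exposed to compound for 9 h at 30 °C; higher score means more reporter readthrough which indicates perturbed polyadenylation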
LXR ag = activates human LXR-beta, counter-screen for hcDAF-12 agonists; 3,400 tested, under 10 active; HEK293 Gal4-LXR tk-luc reporter, luminescence, 24 h; normalized: DMSO 0%, positive control 100%; shares compounds with hcDAF12 agonist; activation, % at 6.8 µM; AID 743027;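 active means mean percent activation of the reporter above a cutoff set as the average over tested compounds plus their standard deviation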
Target sequence (P55055 whole entry, looked up, the tested form may be a part): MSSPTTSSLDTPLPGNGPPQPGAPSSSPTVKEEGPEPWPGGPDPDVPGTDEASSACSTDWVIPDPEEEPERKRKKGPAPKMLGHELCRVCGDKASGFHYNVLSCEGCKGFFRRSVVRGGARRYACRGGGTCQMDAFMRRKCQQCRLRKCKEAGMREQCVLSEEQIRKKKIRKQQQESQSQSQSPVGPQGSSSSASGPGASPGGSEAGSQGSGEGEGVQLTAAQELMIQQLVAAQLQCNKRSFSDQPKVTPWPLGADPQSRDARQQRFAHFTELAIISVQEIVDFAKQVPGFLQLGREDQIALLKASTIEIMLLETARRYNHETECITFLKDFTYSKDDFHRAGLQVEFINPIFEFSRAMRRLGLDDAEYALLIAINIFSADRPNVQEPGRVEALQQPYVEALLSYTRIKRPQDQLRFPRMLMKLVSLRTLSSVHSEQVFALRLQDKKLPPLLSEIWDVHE
hcDAF12 ag = hcDAF-12 agonism, confirmation assay; shares compounds with hcDAF12 agonist; activation, % at 6.8 µM; 3,400 tested, 61% active; HEK293 hcDAF-12 lit1-tk-luc reporter, luminescence; % of Δ7-dafachronic acid response;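 active means mean activation across triplicate tests above the threshold derived from the earlier primary screen, cut at about 5.5% in these data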;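 further: 0% = DMSO only wells and 100% = 3 µM Δ7-dafachronic acid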
An asterisk follows results filed as active; x = no result given.

SMILES	DAX1 inh-1	hgDAF12 agonist	DAX1 inh-2	hcDAF12 agonist	ssDAF12 agonist	PolyA inh	LXR ag	hcDAF12 ag
COc1ccc(N/C(=C\C(=O)c2ccccc2)c2ccccc2)cc1OC	2	5	x	-1	-1	x	x	x
Cc1cc(Nc2cc(Cl)cc(Cl)c2)cc(=O)n1-c1cc(Cl)cc(Cl)c1	0	-2	x	-1	-1	x	x	x
Cn1c(C(=O)NCc2cccs2)cc2c(=O)n(C)c3ccccc3c21	0	1	2	1	-1	-10	x	x
CNc1ccc([N+](=O)[O-])cc1-c1nc2ccccc2[nH]c1=O	0	5	0	3	0	-10	x	x
Cc1ccc2c(c1)CO[C@]21O[C@H](CCO)C[C@H](O)[C@H]1O	1	3	-1	0	-1	x	x	x
CCS(=O)(=O)N1CCN(C(=O)c2ccc3nc(C)c(N(C)C(=O)CCc4ccccc4)n3c2)CC1	0	-1	x	0	0	x	x	x
COc1cccc2c1CCc1c-2nc2ccccc2c1C(=O)O	1	12*	0	8.4*	0	3	1	7.8*
Cc1c(C(=O)NC2CCN(Cc3ccccc3)C2)oc2c(Cl)cccc12 (centres undefined)	0	-1	0	7.0*	-1	2	0	2
NNc1nc(-c2ccccc2Cl)nc2sc3c(c12)CCCC3	2	9	2	8.3*	1	-31	1	7.7*
COc1ccc(C(C)(C)C)cc1NC(=O)CNc1cccc2ccccc12	0	-3	-1	7.6*	-1	11	0	0
COC(=O)C1CCN(C(=O)CSc2nc3ccc(OC)cc3[nH]2)CC1	0	1	1	0	-1	5	x	x
CC(=O)c1cccc(NC(=O)c2cc(-c3ccco3)on2)c1	0	4	1	-1	-1	-7	x	x
C/C(=N\N=C(/N)c1nonc1N)c1ccc2c(c1)OCO2	4	11*	1	7.1*	0	-16	2	5
CCOCCCNC(=O)c1cc2c(=O)n3cccc(C)c3nc2s1	0	1	0	12*	0	11	0	3
CCc1ccc2nc(NC(=O)CCCc3cccs3)sc2c1	1	3	1	1	0	-5	x	x
NC(=O)[C@@H]1CCCN1C(=O)[C@@H](Cc1ccccc1)NC(=O)[C@H]1O[C@@H](n2ccc(=O)[nH]c2=O)[C@H](O)[C@@H]1O	-1	-1	x	1	-1	x	x	x
Cc1ccc(C(=O)OCC(=O)NCc2ccc(Cl)cc2)s1	3	3	1	0	-2	x	x	x
COc1ccc(S(=O)(=O)N2CCN(C(=O)C3COc4ccccc4O3)CC2)cc1 (centres undefined)	-1	-1	0	-1	-1	x	x	x
COc1ccccc1C(=O)Nc1sc2c(c1C#N)CCC2	x	x	0	x	x	-7	x	x
COc1cccc(CO[C@H]2C=C[C@@H](c3ccccc3)O[C@@H]2CO)c1	0	2	x	-1	-1	x	x	x
O=C(OCc1cn(Cc2ccccc2F)nn1)N1CCCC1	0	-1	x	-1	0	x	x	x
CN(C)[C@H]1CCN(c2ccc3c(c2)OCCCN(C2CC2)S3(=O)=O)C1	-1	1	x	-1	0	x	x	x
N#CC1=C(N)Oc2c(ccc3ccccc23)C1c1ccsc1 (centres undefined)	-1	12*	-3	7.1*	0.9*	1	0	4
COC(=O)c1ccccc1NC(=O)CN(c1c(C)cccc1C)S(C)(=O)=O	1	11*	-1	18*	1.0*	5	0	0
COc1ccccc1N1C(=O)CC(N(O)c2ccccc2)C1=O (centres undefined)	0	1	2	6.7*	0	-10	0	3
SMILES	DAX1 inh-1	hgDAF12 agonist	DAX1 inh-2	hcDAF12 agonist	ssDAF12 agonist	PolyA inh	LXR ag	hcDAF12 ag
Cc1ccc(Cn2cc(CN3[C@H](C)COc4cc(Br)ccc4S3(=O)=O)nn2)cc1	-1	-1	x	-2	-2	x	x	x
Cc1ccc(-c2nc3c4ccccc4ccn3c2CN2CCCCC2)cc1	0	2	3	6.7*	0	-15	0	6
Cc1ccc(-c2cc(C(=O)NN=Cc3c(O)ccc4ccccc34)[nH]n2)cc1C	-4	-6	x	-4	-2	x	x	x
CC(=O)OC12CCCN(C1)/C(=C/c1cccc(Cl)c1)C2 (centres undefined)	0	1	x	-1	-1	x	x	x
CC(C)Cc1ccc(C(=O)NCCOc2ccccc2)o1	3	9	0	9.9*	0	4	1	7.4*
COC(=O)[C@H]1[C@@H](O)[C@@]2(O)c3c(OC)cc(OC)cc3O[C@@]2(c2ccc(OC)cc2)[C@@H]1c1ccc(F)cc1	-7	-14	x	-5	-2	x	x	x
COc1cccc(-n2c(Cc3cc(=O)[nH]c(=O)[nH]3)nnc2SCC(=O)N2CCCCC2)c1	-1	-1	1	8.3*	0	0	0	4
COC(=O)[C@]12C[C@H](CC(=O)N3CCCCC3)C(=O)N(CCC3=CCCCC3)C1=C[C@H](C1CCCC1)O[C@@H]2C	1	2	x	0	-1	x	x	x
CC(C)Cc1nnc(NC(=O)c2cc3c(s2)CCC3)s1	1	5	4	0	-1	-6	x	x
O=C(Nc1ccc(N2CCCCC2)cc1)c1ccc([N+](=O)[O-])o1	0	8	0	7.2*	1	-15	1	5
c1ccc(N2CC3COc4ccccc4C3=N2)cc1 (centres undefined)	3.9*	20*	4	16*	2.8*	x	1	14*
CCOC(=O)c1cn[nH]c1NC(=S)Nc1ccc(Cl)cc1	2	10	x	7.9*	0	0	2	10*
CCn1c(COc2ccc(C)cc2)nnc1SCc1cccc(C(F)(F)F)c1	-1	-2	x	-2	-2	x	x	x
C=CCn1c(SCC(=O)N2CCN(c3ccccc3)CC2)nc2c([nH]c3ccccc32)c1=O	1	2	3	9.4*	0	-9	0	4
O=C(COC(=O)C1COc2ccccc2O1)Nc1cccc(F)c1 (centres undefined)	1	1	0	1	-1	x	x	x
CSc1ccccc1OCc1cc(C(=O)NC2CCc3ccccc32)no1 (centres undefined)	-1	0	0	7.6*	-1	0	0	2
CCOCCCNC(=O)C1CCN(S(=O)(=O)c2cc3c(cc2Br)CCN3C(=O)CC)CC1	1	2	x	-2	-1	x	x	x
